Reference: PubChem BioAssay (NCATS)
Results filed as inconclusive are left out. Calls of active or inactive are those of the source. Calls come from the whole dose curve; as a rule, active = well fitted inhibition curve with a large enough effect; inconclusive = small, poorly fitted or top-dose-only effect; inactive = flat fitted curve, though single readings scatter.

Assays:
Assay in all cases: Cytotoxic Profiling of Annotated Libraries Using Quantitative High-Throughput Screening (AID 1296008); note: nearly all actives have a fitted effect of over 60% in size
Conditions in all cases: Five cell lines viability, CellTiter-Glo ATP luminescence, 48-72 h; max response: hits give low values
CRL-7250 = system: CRL-7250
Procedure, shortened: (§1)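 Cytotoxicity was measured as CellTiter-Glo ATP luminescence, read after 10 min at room temperature. Compound treatment of the cells lasted 48 or 72 hr at 37 degrees Celsius in a qHTS format.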

HEK293 = system: HEK293
Procedure, shortened: as §1

HaCat = system: HaCat
Procedure, shortened: as §1

KB-3-1 = system: KB-3-1
Procedure, shortened: as §1

NIH3T3 = system: NIH3T3
Procedure, shortened: as §1

Measured: max response
% is set by controls: 0 for no effect and ±100 for the full control effect.

CC(=O)c1c(O)cc2cccc3c2c1CC(C)(O)O3 (stereo not given)
inactive: CRL-7250 | HEK293 | HaCat | KB-3-1 4.55% | NIH3T3 -0.44%

CCc1cc2c(=O)c(-c3nc4ccccc4s3)coc2c(CN2CCCCC2)c1O
inactive: CRL-7250 0.116% | HEK293 | HaCat | KB-3-1 -10.9% | NIH3T3 2.93%

COC(=O)C12C(=O)C(C)=C(O)C1(C)C(C)=CC1C34CCC(OC3=O)C(C)(C)C4CCC12C (stereo not given)
inactive: CRL-7250 -4.32% | HEK293 | HaCat 1.85% | KB-3-1 6.41% | NIH3T3

C[C@@H]1CC[C@]2(C)C(C[C@@H](O)[C@H](O)[C@]23CO3)[C@@]1(C)CCc1ccoc1 (stereo not given in full)
inactive: CRL-7250 | HEK293 | HaCat | KB-3-1 7.33% | NIH3T3 -3.46%

CC(C)CC1(C(=O)OCc2ccc(O[C@@H]3O[C@H](CO)[C@@H](O)[C@H](O)[C@H]3O)cc2)CC(=O)OC(C(=O)O)CC(=O)OCC2OC(O1)C(OC(=O)/C=C/c1ccc(O)cc1)C(O)C2O (stereo not given in full)
inactive: CRL-7250 2.72% | HEK293 | HaCat -1.08% | KB-3-1 8.15% | NIH3T3

COc1ccc([C@@H]2N[C@H](C(=O)O)Cc3c2[nH]c2ccccc32)cc1CN1CCN(c2ccccc2F)CC1
inactive: CRL-7250 -3.7% | HEK293 | HaCat 1.36% | KB-3-1 -4.47% | NIH3T3

C(#Cc1cccc(CN2CCOCC2)c1)CCN1CCCCC1
inactive: CRL-7250 -3.48% | HEK293 | HaCat | KB-3-1 2.31% | NIH3T3 1.81%

Cc1ncc([N+](=O)[O-])n1CC(O)CN1CCOCC1 (stereo not given)
inactive: all assays above

CC1(C)CC[C@]2(C(=O)O)CC[C@]3(C)C(=CCC4[C@@]5(C)C[C@@H](O)[C@H](O)C(C)(C)C5CC[C@]43C)[C@@H]2[C@@H]1O (stereo not given in full)
inactive: CRL-7250 -1.48% | HEK293 | HaCat -22.1% | KB-3-1 0.492% | NIH3T3 -12.3%

CC(C)=CC/C=C(/C)[C@H]1CC[C@]2(C)[C@@H]1[C@H](O)CC1[C@@]3(C)CC[C@H](O)C(C)(C)[C@@H]3[C@@H](O[C@@H]3O[C@H](CO)[C@@H](O)[C@H](O)[C@H]3O[C@@H]3O[C@@H](C)[C@H](O)[C@@H](O)[C@H]3O)C[C@]12C (stereo not given in full)
inactive: CRL-7250 -7.49% | HEK293 | HaCat | KB-3-1 7.96% | NIH3T3

CC(/C=C/C1(O)C2(C)COC1(C)CC(=O)C2)O[C@@H]1O[C@H](CO)[C@@H](O)[C@H](O)[C@H]1O (stereo not given in full)
inactive: CRL-7250 -2.92% | HEK293 | HaCat 3.45% | KB-3-1 | NIH3T3 3.43%

CC1CCCC2OC2C(=O)c2c(O)cc(O)cc2CC(=O)O1 (stereo not given)
inactive: CRL-7250 -0.57% | HEK293 | HaCat -2.51% | KB-3-1 3.41% | NIH3T3

CC1(C)CC2C3=CCC4C5(C)CCC(OC6OC(C(=O)O)C(O)C(O)C6OC6OC(CO)C(O)C(O)C6OC6OC(CO)C(O)C(O)C6O)C(C)(CO)C5CCC4(C)C3(C)CCC2(C)C(OC2OCC(O)C(OC3OC(CO)C(O)C(O)C3O)C2O)C1O (stereo not given)
inactive: CRL-7250 2.95% | HEK293 | HaCat | KB-3-1 5.61% | NIH3T3 -17.3%

COc1c(OC2OC(CO)C(O)C(O)C2O)ccc(O)c1C(=O)OCc1ccccc1O[C@@H]1O[C@H](CO)[C@@H](O)[C@H](O)[C@H]1O (stereo not given in full)
inactive: CRL-7250 | HEK293 | HaCat 3.76% | KB-3-1 | NIH3T3 -1.73%

C[C@@H]1C(=O)O[C@H]2[C@H]1CC[C@@]1(C)C(=O)C=C[C@](C)(O)[C@H]21
inactive: CRL-7250 | HEK293 | HaCat | KB-3-1 1.87% | NIH3T3 -2.11%

COc1cc(-c2cccc(O)c2)cc2c1OCO2
inactive: CRL-7250 -4.5% | HEK293 | HaCat 0.342% | KB-3-1 | NIH3T3

O=C(c1ccc(C#Cc2cccc(F)c2)cn1)N1CC2CC2C1 (stereo not given)
inactive: CRL-7250 | HEK293 | HaCat | KB-3-1 | NIH3T3 3.17%

C[C@H]1[C@H](C)CC[C@]2(C(=O)O)CC[C@]3(C(=O)O)C(=CCC4[C@@]5(C)CC[C@H](O[C@@H]6O[C@H](C)[C@@H](O)[C@H](O)[C@H]6O)C(C)(C)C5CC[C@]43C)[C@H]12 (stereo not given in full)
inactive: CRL-7250 -5.62% | HEK293 | HaCat 2.99% | KB-3-1 1.93% | NIH3T3
